# The supplement of paper PMC6555819
# Legend:
# Experiment in all cases: PBM binding z-score (relative to random genomic background probes); higher = stronger binding; sequences stand for … in GC…GCGATTGACAGCGTAGAATGAAGG
# [1] = test system: FXR:RXRa (NR concentration 270 nM, RXRa partner concentration 90 nM)
# Summary of the method: (§1)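 Custom Agilent 4×180K protein-binding microarrays carried double-stranded probes, each with a 34-nt variable region. These regions held direct-repeat seeds, single-nucleotide variants, half-site ablations and random human genomic background sequences. Ligand-free nuclear receptor dimers were incubated on the arrays for 1 h, antibodies against each partner (one per run) detected binding, and scanned fluorescence was regression-normalized. Binding z-scores take the random background probes as reference.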
# [2] = test system: LXRa:RXRa (NR concentration 270 nM, RXRa partner concentration 90 nM)
# Summary of the method: as §1
# [3] = test system: LXRa homodimer (NR concentration 270 nM)
# Summary of the method: as §1
# [4] = test system: LXRb:RXRa (NR concentration 270 nM, RXRa partner concentration 90 nM)
# Summary of the method: as §1
# [5] = test system: LXRb homodimer (NR concentration 270 nM)
# Summary of the method: as §1
# [6] = test system: PPARa:RXRa (NR concentration 270 nM, RXRa partner concentration 90 nM)
# Summary of the method: as §1
# [7] = test system: PPARg:RXRa (NR concentration 180 nM, RXRa partner concentration 90 nM)
# Summary of the method: as §1
# [8] = test system: PPARg:RXRa 270nM:90nM, anti-RXR (NR concentration 270 nM, RXRa partner concentration 90 nM)
# Summary of the method: as §1
# [9] = test system: PPARg:RXRa 30nM:10nM, anti-RXR (NR concentration 30 nM, RXRa partner concentration 10 nM)
# Summary of the method: as §1
# [10] = test system: PPARg:RXRa 90nM:30nM, anti-RXR (NR concentration 90 nM, RXRa partner concentration 30 nM)
# Summary of the method: as §1
# [11] = test system: PPARg:RXRa DBDmut IVT, anti-RXR (DBD mutation: RXRa K156A/R161A, NR concentration 270 nM, RXRa partner concentration 90 nM)
# Summary of the method: as §1
# [12] = test system: PPARg:RXRa IVT, anti-PPARg (NR concentration 270 nM, RXRa partner concentration 90 nM)
# Summary of the method: as §1
# [13] = test system: PPARg DBDmut:RXRa IVT, anti-PPARg (DBD mutation: PPARg1 K132A/R137A, NR concentration 270 nM, RXRa partner concentration 90 nM)
# Summary of the method: as §1
# [14] = test system: PPARg DBDmut IVT, anti-PPARg (DBD mutation: PPARg1 K132A/R137A, NR concentration 270 nM)
# Summary of the method: as §1
# [15] = test system: PPARg homodimer (NR concentration 180 nM)
# Summary of the method: as §1
# [16] = test system: PXR:RXRa (NR concentration 270 nM, RXRa partner concentration 90 nM)
# Summary of the method: as §1
# [17] = test system: PXR homodimer (NR concentration 270 nM)
# Summary of the method: as §1
# [18] = test system: RARa:RXR (NR concentration 270 nM, RXRa partner concentration 90 nM)
# Summary of the method: as §1
# [19] = test system: RARa homodimer (NR concentration 270 nM)
# Summary of the method: as §1
# [20] = test system: RARb:RXRa (NR concentration 270 nM, RXRa partner concentration 90 nM)
# Summary of the method: as §1
Sequence,PBM binding z-score [1],PBM binding z-score [2],PBM binding z-score [3],PBM binding z-score [4],PBM binding z-score [5],PBM binding z-score [6],PBM binding z-score [7],PBM binding z-score [8],PBM binding z-score [9],PBM binding z-score [10],PBM binding z-score [11],PBM binding z-score [12],PBM binding z-score [13],PBM binding z-score [14],PBM binding z-score [15],PBM binding z-score [16],PBM binding z-score [17],PBM binding z-score [18],PBM binding z-score [19],PBM binding z-score [20]
GGAACGAGTGCATTCGAGTTGATAGCATGGCGAT,-0.159,0.374,-0.89,-0.659,-1.1,-0.426,0.302,-0.652,-0.79,-1.09,-0.308,-0.6,-1.05,-0.767,-1.32,2.91,3.49,-0.0398,-1.2,-0.311
GCGACTGGGGCAAAGCAGGTTACCATGAGGTTGG,0.529,0.0146,-0.506,0.0618,-0.859,1.1,1.18,1.05,-0.313,0.335,4.46,3.79,-0.666,-1.4,0.0533,0.378,-0.61,0.383,-0.939,0.981
TCGAGTAGGTTAGGGGCATTTAGAATGGCGTCGA,0.425,0.611,-0.123,0.871,0.134,1.37,0.729,2.07,1.37,1.68,2.14,1.43,-0.441,-0.569,0.734,0.534,0.61,0.611,0.362,0.962
AATACACGGTCACTAGGCCAGAGTAGGTACGAAT,0.614,1.45,1.32,0.203,0.449,0.827,2.67,1.74,0.885,1.15,2.08,3.87,1.22,1.13,0.988,0.0441,-0.0687,0.462,0.429,2.77
TCTTGTAGATCCAGCAGGTTAAGAAAGCCTGAGT,0.108,0.186,-0.293,0.284,-0.208,0.342,-0.483,1.03,2.62,1.84,1.04,-0.258,-0.0441,-0.28,-0.955,0.35,0.226,0.259,-0.051,0.133
TGTGCTAGGTCAACGATGGTCAGCTAATCTGCTA,3.38,2.67,-0.0277,1.54,0.116,3.1,2.68,2.4,0.195,1.68,2.94,4.09,0.203,0.0393,1.1,1.4,-0.379,1.85,-0.241,4.15
TCATATAGGTATATGCTAGGTGAAAGTCCGATCT,0.567,0.913,0.175,0.545,-0.249,0.818,0.703,1.78,3.31,2.54,2.4,1.07,0.908,1.63,0.436,0.612,0.215,0.893,0.379,0.145
CCAGACAGGGGAAAGGTAACTCAGTCTGGTACGC,-0.0858,-0.233,-0.21,0.0681,-0.648,1.46,2.34,3.79,1.37,3.25,-0.0945,0.279,-0.482,-1.01,0.356,0.0184,-0.106,0.15,-0.374,0.202
CCTCGGAGGACAGAAGGCCAGAGCTGTCCGCTTT,-0.543,-0.556,-1.17,-1.28,-1.6,-1.15,-0.739,-1.08,-1.21,-1.06,-0.668,-1.07,-2.21,-1.68,-0.167,-0.524,-1.34,-0.34,-0.862,0.374
ATATGTAGGTTACATCCGGGTCACTCAGGCTATG,2.08,3.86,1.09,2.75,0.682,4.31,6.07,5.17,2.68,4.31,7.65,7.47,3.76,3.51,2.34,3.29,1.26,3.74,0.95,2.41
AGAACGAGGGCAAGGAGTTGATAGCACGGGTGGC,0.193,0.0802,-0.479,-0.441,-0.879,1.2,1.25,1.06,-0.111,0.543,2.54,2.09,1.19,-0.462,0.0784,0.742,1.54,0.14,-0.0474,2.15
TCTTGTAGAACAGCAGGTTAAGAAAGCTGGCCAA,-0.25,-0.235,-0.708,-0.0015,-0.898,0.675,-0.134,1.17,2.2,1.9,1.67,0.554,-0.871,-0.593,-0.509,0.0552,-0.772,-0.0223,-1.16,0.0879
CCTTACGGGTCACGAGGTTATAGCACGACGAGCG,6.74,4.6,0.401,4.02,-0.321,5.94,7.45,6.6,3.13,5.31,3.98,5.69,1.85,0.701,2.37,4.46,0.418,5.47,0.688,4.62
CGAACTAGGTCAAGGACAGTCAATCTCCGCACGC,3.39,2.64,0.323,1.57,-0.248,4.76,7.58,6.42,3.9,5.59,8.01,8.24,1.66,1.8,1.37,1.25,0.00572,2.09,0.256,4.08
